Bioassay records (PubChem)
An excerpt weighted towards active compounds, which were near 1.3% of everything screened.
IL2 activator: IL-2 activation; IL-2 activation reporter assay, cell-based qHTS; stimulated with anti-CD3/CD4/CD28 beads; in transgenic mouse T cells; activation, % (series mostly up to about 46 µM); 0.065% of 360,000 active; in the data active means activation above about 50%; inconclusive means mostly about 30% to 49%; further: 0% is about no effect
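Unstimulated transgenic mouse T cells, 750 per well, received compound and, after 60 minutes, anti-CD3/anti-CD4 bead plus anti-CD28 stimulation. EGFP and DsRed were quantified after 18 hours.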
PTHR1 agonist: activates the human parathyroid hormone receptor PTHR1; Q03431; HEK293 GP2 PTHR1 cells, GloSensor cAMP luminescence, 1 h; Potency, µM (highest dose often 115 µM), inactives show at the top dose activation, hits mostly activators; 0.075% of 410,000 active; AID 743266; further: potency means the concentration at half of the fitted maximal effect; nearly all actives have a fitted effect of over 55% in size
Target sequence (Q03431 whole entry, looked up): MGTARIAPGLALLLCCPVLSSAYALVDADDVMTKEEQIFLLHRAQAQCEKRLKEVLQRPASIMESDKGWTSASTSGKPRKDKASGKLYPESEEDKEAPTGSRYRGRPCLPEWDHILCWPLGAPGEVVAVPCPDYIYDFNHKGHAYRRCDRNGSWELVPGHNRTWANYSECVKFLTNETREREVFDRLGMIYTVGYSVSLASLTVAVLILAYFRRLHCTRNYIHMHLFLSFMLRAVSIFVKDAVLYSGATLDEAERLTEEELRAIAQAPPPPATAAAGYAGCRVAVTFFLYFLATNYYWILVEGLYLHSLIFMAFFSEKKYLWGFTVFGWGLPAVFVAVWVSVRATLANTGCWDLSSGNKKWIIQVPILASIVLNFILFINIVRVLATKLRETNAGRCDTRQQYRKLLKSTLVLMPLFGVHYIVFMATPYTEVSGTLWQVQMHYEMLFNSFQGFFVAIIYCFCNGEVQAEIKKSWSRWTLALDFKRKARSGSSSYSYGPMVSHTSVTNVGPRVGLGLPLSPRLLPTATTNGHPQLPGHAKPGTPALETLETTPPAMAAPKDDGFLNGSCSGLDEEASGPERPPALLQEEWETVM
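HEK-293-derived GP2 cells expressing PTHR1 and a GloSensor cAMP reporter, 3,000/well, plated overnight, given luciferin plus IBMX (each 0.5 mM as added) for 1 h at 37 °C, then compound for 1 h at 37 °C. Luminescence was read after 15 min at room temperature.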
TCR act: activates T cell receptor signaling; primary human leukocytes, anti-CD3, IL-2 HTRF, 48 h; Potency, µM (highest dose often 9.22 µM), inactives show top-dose activation of IL-2 secretion, most hits filed as activators; 330,000 tested, under 10 active; further: % of control where 0% means no effect
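Readout: HTRF IL-2, Eu-cryptate/d2 antibody pair, 320nm excitation, 665nm emission. Stimulus: a-CD3 beads, no co-stimulation. Cells: primary human leukocytes. Exposure: 48 hr with compound.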
BCR signal inh: chronic active BCR signaling inhibition; 0.05% of 340,000 active; Potency, µM (titrated, usually from 46.1 µM), for the others: at the highest dose activity change, negative = inhibition, usual class: inhibitors; ABC-DLBCL IkBa-CBG/CBR reporter, luminescence ratio, 4 h; active means well fitted inhibition curve with a large enough effect in the signal ratio, with a control signal flat, not every such curve was filed as active; inconclusive means small, poorly fitted or top-dose-only effect, or effect the other way, or a change in a side signal; the % refers to the signal ratio;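 further: potency means the concentration at half of the fitted maximal effect; plate controls were basal doxycycline-induced cells for no effect and cells given 10 µM MG132 for full effect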
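Cell line TMD8 (human ABC DLBCL), stably expressing tet-inducible CBG68-IkBa fusion and CBR; IMDM/0.5% FBS; cpd up to 46 uM; dox induction, 4 h, 37C/5% CO2; dual luminescence; green/red ratio; MG132 control.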
BRCA1 expr up: activators of BRCA1 expression. MCF7-BRCA1-FFLuc reporter, luminescence, 48 h; response scale: scaled: vehicle 0%, 10 µM genistein 100%. Potency, µM (top dose mostly 46.1 µM), for inactives: at the top dose activation, most hits filed as activators. 1.1% of 380,000 active. AID 624202; further: potency means the concentration at half of the fitted maximal effect; nearly all actives have a fitted effect of over 80% in size
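Quantitative HTS in MCF7 cells stably reporting BRCA1 expression via firefly luciferase. Compound treatment lasts 48 h at 37 °C in phenol-red free MEM. Activation is expressed relative to genistein at 10 microM and DMSO.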
Mito fusion yeast: inhibitors of mitochondrial division or activators of mitochondrial fusion; 0.23% of 320,000 active; Potency, µM (series often up to 46.1 µM), inactives show at the highest dose growth rescue (activation), most hits filed as activators; AID 485298; S. cerevisiae fusion-defective mutant growth rescue, CellTiterGlo 48 h; further: potency means the concentration at half of the fitted maximal effect; % of control where 0% means no effect; nearly all actives have a fitted effect of over 45% in size
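S. cerevisiae fusion-defective temperature-sensitive mutants (e.g. fzo1-1, mgm1-5) grown 48 h at 37C in YPEG (ethanol/glycerol non-fermentable) medium with 23 nl compound per well; growth rescue read as CellTiterGlo luminescence.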
Numbers without * were called inactive; i = inactive; ? = inconclusive; . = no result given; ! = not active in a repeat; [ ] = another dose, or the depositor's remark. Unless noted, the call rests on the fitted dose curve; in most records, active means well fitted curve in the direction sought with a large enough effect; inconclusive means small, poorly fitted or top-dose-only effect, or another doubt; inactive means no such curve, though single readings can be large; an effect the other way counts as inactive or inconclusive.

SMILES	IL2 activator	PTHR1 agonist	TCR act	BCR signal inh	BRCA1 expr up	Mito fusion yeast
COC(=O)/C=C1\OCc2cc(OC)c(OCc3ccccc3)cc21	0	-8%	.	.	.	.
CCc1ccc(-c2nc3c(=O)n(C)c(=O)nc-3n(CC)n2)cc1	.	.	.	.	-80%	.
O=C(CSc1nnc2ccccn12)N1CCc2ccccc2C1	0	-12%[57.5 µM]	4%	5%	?	-8%
Cc1cccc(C)c1NC(=O)CSc1nnc(Cc2ccccc2)o1	-1	-32%[57.5 µM]	5%[46.1 µM]	-2%	6%	0%
c1coc(-c2nn3c(-c4ccco4)nnc3s2)c1	0	-23%	0%	7%	21%	-9%
O=C(CSc1nc2ccccc2o1)Nc1cc(C(F)(F)F)ccc1N1CCOCC1	-2	-36%	0%	-2%	-43%	5%
Cc1ccc(-c2nnc(Cc3ccc(Cl)cc3)o2)cc1	-2	-15%	5%	?	13µM*	5%
Cc1ccc2oc(C(F)(F)C(F)F)cc(=O)c2c1	1	i	4%	?	0%	1%
Cc1ccc2cc3cc(C(=O)NC4CC4)oc3nc2c1	0	-17%	8%	1%	59%	10%
Nc1ccc[n+](CC(=O)c2ccc(F)cc2)c1	.	.	.	.	-72%	.
COc1ccc(NC(=O)c2coc3ccccc23)cc1OC	-1	-7%[57.5 µM]	0%	-4%	10µM*	1%
CC(=O)NC(Cc1ccc(Cl)cc1)C(=O)NCC(N)C(=O)c1ccccc1 (stereo not drawn)	.	.	.	.	-61%	.
Cc1ccc(NC(=O)CSCc2ccco2)cc1	-1	-9%	3%	?	10µM*	15%
O=C(Nc1ccccc1)c1ccn[nH]1	0	-11%[57.5 µM]	2%	?	7.1µM*	7%
CSCC(=O)N1CCc2ccc(NC(=O)c3ccccc3Cl)cc2C1	-1	-69%	-3%	-14%	10µM*	3%
CCOC(=O)Nc1nc2ccccc2s1	-3	i	.	?	5.6µM*	3%
O=C(c1ccccc1)c1cccc(NC(=O)c2ccco2)c1	1	-59%[57.5 µM]	3%	1%	11µM*	15%
CN[C@H]1CCc2cc(OC)c(OC)c(OC)c2-c2ccc(OC)c(=O)cc21	-1	i	-2%	.	-36%	.
c1ccc(-c2cnnc(N3CCCCC3)n2)cc1	0	-10%[57.5 µM]	1%	1%	7.9µM*	3%
O=C1C=C(NCc2ccc(Cl)cc2)CC(c2ccco2)C1 (stereo not drawn)	3	-2%[57.5 µM]	-1%	6%	-64%	-2%
O/N=C(/CCc1ccccc1)c1ccc2c(c1)OCCO2	-1	-18%	6%	?	2.8µM*	28%
O=C(NCCc1nc2ccccc2n1CCCOc1ccccc1Cl)C1CCCCC1	.	.	.	.	0%	.
Cc1ccccc1Cn1nnc(C(=O)Nc2ccc3c(c2)OCCO3)c1N	-6	-24%	-11%	3%	3.5µM*	-6%
Cc1cc(C(C)(C)C)ccc1NC(=O)CC(C)(C)CC(=O)O	3	-21%	-4%	0%	13µM*	-5%
COc1cc2c(cc1OC)C(C)N(C(=O)c1cc3c(s1)-c1c(C)cccc1OC3)CC2 (stereo not drawn)	-4	-16%	2%	?	-3%	25µM*
CCCCCCn1c(SCC#N)nc2ccccc2c1=O	.	.	.	.	7%	.
COc1ccc2nc(NC(=O)CSc3ccccc3)sc2c1	-1	-11%	10%	0%	10µM*	7%
c1ccc(-c2nc3ccccc3s2)nc1	-1	-17%	3%	11%	8.9µM*	2%
